The source of these data is publication PMC5540273 (PLoS ONE, 2017).
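Further: KINOMEscan kinase panel screen.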

The subject of the first assay is TAOK2. Particulars: concentration: 1 μM, replicates: in singlicate; n = 1.
In the case of `O=C(Nc1n[nH]c2nc(-c3nccs3)c(Br)cc12)C1CCCC1` [SB-742609], the “%Inh” value was determined as 0%.
For `CC1=C(C(=O)Nc2cc3cn[nH]c3cc2F)C(c2ccc(C(F)(F)F)cc2)CC(=O)N1` (centres unmarked) [GSK429286], the “%Inh” value is recorded as 0%.
Regarding `CSc1nn2c(=O)cc(N3CCOCC3)nc2n1Cc1cccc(C(F)(F)F)c1C` [GSK2363608], the “%Inh” value came to 0%.
`Cl.O=C(Nc1cccc(-c2nn3ncccc3c2-c2ccnc(Nc3cccnc3)n2)c1)c1c(F)cccc1F` [GSK312879]: the “%Inh” value is given as 0%.
On to `Cc1ccc(NC(=O)Nc2cccc(Cl)c2)cc1-c1ccc(C(=O)Nc2ccncc2)cc1` [GSK1398468], for which the “%Inh” value worked out at 0%.
Regarding `CC(=O)Nc1nc2cnc(Nc3cc(NC(=O)c4cccc(CCC#N)c4)ccc3C)nc2s1`, the “%Inh” value is given as 0%.
With `COc1cccc(NC(=O)NC2CCN(c3ccnc(Nc4ccc(F)cc4)n3)C2)c1` (centres unmarked) [GSK1379721], the “%Inh” value is listed as 0%.
Regarding `CS(=O)(=O)c1ccc(-c2nc3n(c2-c2ccncc2)CCC3)cc1` [SKF-105942], the “%Inh” value is given as 0%.
The same measure, in the same setting: next, `CCCc1ccc(S(=O)(=O)NC2CCN(c3ccnc(Nc4ccc(F)cc4)n3)C2)cc1` (centres unmarked) [GSK1379715]: 0%.
For `O=S(=O)(c1ccc(-c2ccnc3[nH]ccc23)cc1)N1CCCC1` [GSK846226], the “%Inh” value was 0%.
In the case of `Cc1ccc(NC(=O)Nc2cc(C(C)(C)C)nn2-c2ccccc2)cc1` [GSK1014915], the “%Inh” value was 0%.
In the case of `CN(C)CCN(C)C(=O)c1cc(-c2ccncc2)c(-c2ccc(Cl)c(O)c2)o1.Cl.Cl` [SB-710397], the “%Inh” value is on record as 0%.
With `O=C(O)COc1ncnc2cc(-c3ccc4[nH]ncc4c3)sc12`, the “%Inh” value amounted to 0%.
As to `Cc1cccc(-c2nc(C)cc(Nc3ccncc3)n2)n1` [GSK257997], the “%Inh” value came to 0%.
The same measure, in the same setting: next, `O=C(Nc1n[nH]c2nc(-c3nccs3)c(Br)cc12)C1CC1` [SB-742251]: 0%; `Nc1nc(-c2nccs2)c(-c2ccnc3ccccc23)s1` [GW693542]: 0%; `CC(C)(C)c1ccc(C(=O)Nc2cn3cc(-c4cccnc4)ccc3n2)cc1`: 2%.
Consider `Cn1ccc2ncnc(Oc3ccc(NC(=O)Nc4ccccc4)cc3)c21`, for which the “%Inh” value was determined as 0%.
On to `Cl.c1ccc(-c2n[nH]cc2-c2ccnc(-c3ccc(CN4CCOCC4)cc3)c2)nc1` [GW776245], for which the “%Inh” value is 5%.
Consider `COc1cc2ncn(-c3cc(OCC4CCCO4)c(C(N)=O)s3)c2cc1OC` (centres unmarked) [GSK204607], for which the “%Inh” value is 0%.
Turning to `COc1ccc(C2=C(Nc3cccc(C(=O)O)c3)C(=O)NC2=O)cc1` [SB-390765], the “%Inh” value is 28%.
Same read-out and setting: next, `Fc1cc(Cl)ccc1Nc1ccnc2cc(-c3ccc(CN4CCCCC4)o3)ccc12` [GW560116]: 0%.
For `O=c1cc(N2CCOCC2)nc2n(Cc3cccc(Cl)c3Cl)ccn12` [GSK2286295], the “%Inh” value worked out at 0%.
Turning to `O=C(Nc1ccccc1)Nc1cccc(Oc2ccc3nccn3n2)c1`, the “%Inh” value was found to be 0%.
Turning to `Nc1ncnc2[nH]c(-c3ccccc3)nc12` [AH5015], the “%Inh” value came out at 0%.
As for `Cc1cccc(-c2nc(-c3ccc(S(C)(=O)=O)cc3)sc2-c2ccnc(NCCc3ccccc3)c2)c1`, the “%Inh” value turned out to be 12%.
Regarding `O=C(Nc1n[nH]c2cc(-c3cccc(F)c3F)ccc12)C1CC1` [SB-733894], the “%Inh” value is given as 0%.
As to `CN1C(=O)C(Nc2ccc(Cl)c(C(=O)O)c2)=C(c2ccc(Cl)cc2)C1=O` [SB-404290], the “%Inh” value was 5%.
Take `Cn1cncc1-c1ccc2ncnc(Nc3ccc(OCc4ccccc4)cc3)c2c1` [GW320571]: the “%Inh” value is listed as 0%.
In the case of `Cn1ccc2ncnc(Oc3cccc(C(=O)Nc4ccccc4)c3)c21`, the “%Inh” value was found to be 0%.
Turning to `Fc1cc(Cl)ccc1Nc1ccnc2cc(I)ccc12` [GW551191], the “%Inh” value is on record as 0%.
As to `COc1cc2ncnc(Nc3ccc4nc(-c5ccccc5)[nH]c4c3)c2cc1OC.Cl` [GW282450], the “%Inh” value stood at 0%.
Same read-out and setting: the result for `COc1cccc(-c2cc(-c3c[nH]nc3-c3ccccn3)ccn2)c1` [GW680338] reads 0%; that for `COc1ccc(CNC(=O)NC2CCN(c3ccnc(Nc4cc(OC)c(OC)c(OC)c4)n3)C2)cc1` (centres unmarked) [GSK1379748], 0%.

For another assay, the system named is TAOK3. Particulars: concentration: 1 μM, replicates: in singlicate; n = 1.
As to `O=C(Nc1n[nH]c2nc(-c3nccs3)c(Br)cc12)C1CCCC1` [SB-742609], the “%Inh” value worked out at 0%.
Turning to `CC1=C(C(=O)Nc2cc3cn[nH]c3cc2F)C(c2ccc(C(F)(F)F)cc2)CC(=O)N1` (centres unmarked) [GSK429286], the “%Inh” value amounted to 0%.
With `CSc1nn2c(=O)cc(N3CCOCC3)nc2n1Cc1cccc(C(F)(F)F)c1C` [GSK2363608], the “%Inh” value came to 0%.
Consider `Cl.O=C(Nc1cccc(-c2nn3ncccc3c2-c2ccnc(Nc3cccnc3)n2)c1)c1c(F)cccc1F` [GSK312879], for which the “%Inh” value was determined as 7%.
Same read-out and setting: next, `Cc1ccc(NC(=O)Nc2cccc(Cl)c2)cc1-c1ccc(C(=O)Nc2ccncc2)cc1` [GSK1398468]: 0%.
Take `CC(=O)Nc1nc2cnc(Nc3cc(NC(=O)c4cccc(CCC#N)c4)ccc3C)nc2s1`: the “%Inh” value was 0%.
`COc1cccc(NC(=O)NC2CCN(c3ccnc(Nc4ccc(F)cc4)n3)C2)c1` (centres unmarked) [GSK1379721]: the “%Inh” value worked out at 2%.
As to `CS(=O)(=O)c1ccc(-c2nc3n(c2-c2ccncc2)CCC3)cc1` [SKF-105942], the “%Inh” value was found to be 0%.
As to `CCCc1ccc(S(=O)(=O)NC2CCN(c3ccnc(Nc4ccc(F)cc4)n3)C2)cc1` (centres unmarked) [GSK1379715], the “%Inh” value is recorded as 0%.
As for `O=S(=O)(c1ccc(-c2ccnc3[nH]ccc23)cc1)N1CCCC1` [GSK846226], the “%Inh” value turned out to be 0%.
For the molecule `Cc1ccc(NC(=O)Nc2cc(C(C)(C)C)nn2-c2ccccc2)cc1` [GSK1014915], the “%Inh” value was determined as 0%.
Turning to `CN(C)CCN(C)C(=O)c1cc(-c2ccncc2)c(-c2ccc(Cl)c(O)c2)o1.Cl.Cl` [SB-710397], the “%Inh” value is given as 0%.
On the same count and under the same terms, the result for `O=C(O)COc1ncnc2cc(-c3ccc4[nH]ncc4c3)sc12` reads 0%.
As to `Cc1cccc(-c2nc(C)cc(Nc3ccncc3)n2)n1` [GSK257997], the “%Inh” value was determined as 0%.
Consider `O=C(Nc1n[nH]c2nc(-c3nccs3)c(Br)cc12)C1CC1` [SB-742251], for which the “%Inh” value is reported as 0%.
Same read-out and setting: the result for `Nc1nc(-c2nccs2)c(-c2ccnc3ccccc23)s1` [GW693542] reads 0%.
For `CC(C)(C)c1ccc(C(=O)Nc2cn3cc(-c4cccnc4)ccc3n2)cc1`, the “%Inh” value came to 0%.
On the same count and under the same terms, the result for `Cn1ccc2ncnc(Oc3ccc(NC(=O)Nc4ccccc4)cc3)c21` reads 0%; that for `Cl.c1ccc(-c2n[nH]cc2-c2ccnc(-c3ccc(CN4CCOCC4)cc3)c2)nc1` [GW776245], 0%.
As to `COc1cc2ncn(-c3cc(OCC4CCCO4)c(C(N)=O)s3)c2cc1OC` (centres unmarked) [GSK204607], the “%Inh” value is recorded as 0%.
In the case of `COc1ccc(C2=C(Nc3cccc(C(=O)O)c3)C(=O)NC2=O)cc1` [SB-390765], the “%Inh” value is listed as 23%.
On to `Fc1cc(Cl)ccc1Nc1ccnc2cc(-c3ccc(CN4CCCCC4)o3)ccc12` [GW560116], for which the “%Inh” value stood at 0%.
As to `O=c1cc(N2CCOCC2)nc2n(Cc3cccc(Cl)c3Cl)ccn12` [GSK2286295], the “%Inh” value was found to be 0%.
`O=C(Nc1ccccc1)Nc1cccc(Oc2ccc3nccn3n2)c1`: the “%Inh” value came out at 0%.
The same measure, in the same setting: the result for `Nc1ncnc2[nH]c(-c3ccccc3)nc12` [AH5015] reads 9%; that for `Cc1cccc(-c2nc(-c3ccc(S(C)(=O)=O)cc3)sc2-c2ccnc(NCCc3ccccc3)c2)c1`, 0%; that for `O=C(Nc1n[nH]c2cc(-c3cccc(F)c3F)ccc12)C1CC1` [SB-733894], 16%.
Same read-out and setting: the result for `CN1C(=O)C(Nc2ccc(Cl)c(C(=O)O)c2)=C(c2ccc(Cl)cc2)C1=O` [SB-404290] reads 19%; that for `Cn1cncc1-c1ccc2ncnc(Nc3ccc(OCc4ccccc4)cc3)c2c1` [GW320571], 0%; that for `Cn1ccc2ncnc(Oc3cccc(C(=O)Nc4ccccc4)c3)c21`, 0%.
Regarding `Fc1cc(Cl)ccc1Nc1ccnc2cc(I)ccc12` [GW551191], the “%Inh” value came out at 0%.
Regarding `COc1cc2ncnc(Nc3ccc4nc(-c5ccccc5)[nH]c4c3)c2cc1OC.Cl` [GW282450], the “%Inh” value came to 0%.
Same read-out and setting: next, `COc1cccc(-c2cc(-c3c[nH]nc3-c3ccccn3)ccn2)c1` [GW680338]: 0%.
As for `COc1ccc(CNC(=O)NC2CCN(c3ccnc(Nc4cc(OC)c(OC)c(OC)c4)n3)C2)cc1` (centres unmarked) [GSK1379748], the “%Inh” value turned out to be 0%.
